According to PubChem BioAssay (Tox21):
Results filed as inconclusive are left out. Entries that show only a call come without a potency. Unmarked numbers belong to inactive results. The source made the active and inactive calls. Unless noted, the call rests on the fitted dose curve; in most records, active means well fitted curve in the direction sought with a large enough effect in the repeat runs; inconclusive means weak or mixed curves; inactive means no such curve, though single readings can be large; an effect the other way counts as inactive or inconclusive.

Columns and labels:
[1] = qHTS assay to identify small molecule antagonists of the estrogen related receptor (ERR) signaling pathway from Tox21 library - cell viability counter screen (AID 1224834); further: nearly all actives have a fitted effect of over 30% in size; further: potency means the concentration at half of the fitted maximal effect
Procedure, shortened: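 ERR reporter cells were plated 6 h before compound addition, then exposed to test compounds in DMSO for 17.5 h at 37 C. Viability was read as CellTiter-Fluor fluorescence after a 30-minute incubation at 37 C.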

[2] = molecular target: Luciferin 4-monooxygenase (Photinus pyralis) (UniProt P08659); test: qHTS assay to identify small molecule inhibitors of firefly luciferase (AID 1224835); further: nearly all actives have a fitted effect of over 25% in size; further: potency means the concentration at half of the fitted maximal effect
Procedure, shortened: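 Quantitative HTS format; KM concentrations of both substrates. Purified P. pyralis FLuc activity quantified from luminescence images.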

[3] = qHTS assay to identify small molecule agonists of the constitutive androstane receptor (CAR) signaling pathway - cell viability counter screen (AID 1224836); further: series mostly up to about 92 µM; nearly all actives have a fitted effect of over 45% in size
Procedure, shortened: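 HepG2 cells stably carrying hCAR and a CYP2B6-2.2kb reporter; 15-concentration compounds plus PK11195 (final 0.75 uM), 23 hr at 37 C/5% CO2. Viability read by CellTiter-Fluor fluorescence.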

[4] = qHTS assay to identify small molecule antagonists of the constitutive androstane receptor (CAR) signaling pathway - cell viability counter screen (AID 1224837); further: series mostly up to about 92 µM; nearly all actives have a fitted effect of over 45% in size
Procedure, shortened: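 HepG2 cells stably expressing hCAR and a CYP2B6-2.2kb reporter were plated and pre-incubated 4 hr at 37 C/5% CO2, then given compounds at 15 concentrations plus 50 nM CITCO (final). After 23 hr, viability was read by CellTiter-Fluor fluorescence.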

[5] = molecular target: Nuclear receptor subfamily 1 group I member 3 (Homo sapiens) (UniProt Q14994); test: qHTS assay to identify small molecule antagonists of the constitutive androstane receptor (CAR) signaling pathway (AID 1224838); further: nearly all actives have a fitted effect of over 40% in size
Procedure, shortened: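 HepG2 cells stably co-transfected with hCAR and a CYP2B6-2.2kb luciferase reporter were seeded 4 h before compound addition at 15 concentrations. Cells were stimulated with 50 nM CITCO (final) for 24 h at 37 C; luciferase luminescence was then read.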

[6] = molecular target: Nuclear receptor subfamily 1 group I member 3 (Homo sapiens) (UniProt Q14994); test: qHTS assay to identify small molecule agonists of the constitutive androstane receptor (CAR) signaling pathway (AID 1224839); further: nearly all actives have a fitted effect of over 15% in size; further: potency means the concentration at half of the fitted maximal effect
Procedure, shortened: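 HepG2 cells stably co-transfected with hCAR and a CYP2B6-2.2kb luciferase reporter; compounds at 15 concentrations with 0.75 uM PK11195 present. After 24 hr at 37 C, luciferase read by ONE-Glo luminescence.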

[7] = qHTS assay to identify small molecule antagonists of the estrogen related receptor signaling pathway with the pleiotropic PPARgamma coactivator (PGC) from Tox21 10K library - cell viability counter screen (AID 1224840; active means well fitted cell-killing curve with a large enough effect in the repeat runs, not every such curve was filed as active; further: nearly all actives have a fitted effect of over 40% in size)
Procedure, shortened: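 PGC/ERR cells were seeded at 2,000 cells/well and left 6 hours at 37 C/5% CO2 before pin-tool addition of compounds in DMSO. After 17.5 hours at 37 C, CellTiter-Fluor was added and fluorescence read 30 minutes later.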

[8] = qHTS assay to identify small molecule antagonists of the estrogen related receptor signaling pathway with the pleiotropic PPARgamma coactivator (PGC) from Tox21 10K library (AID 1224841; call rule not given here; further: series mostly up to about 92 µM; actives are mostly falling curves and most rising ones were filed inactive; nearly all actives have a fitted effect of over 50% in size)
Procedure, shortened: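 PGC/ERR reporter cells were seeded at 2,000 cells/well and held 6 hours at 37 C/5% CO2 before pin-tool addition of compounds in DMSO. After 18 hours at 37 C, One-Glo was added and luminescence read after 30 minutes at room temperature.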

[9] = qHTS assay to identify small molecule agonists of the estrogen related receptor signaling pathway with the pleiotropic PPARgamma coactivator (PGC) from Tox21 10K library (AID 1224842); further: nearly all actives have a fitted effect of over 15% in size
Procedure, shortened: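 PGC/ERR reporter cells (NTP line) were seeded 2,000 per well, rested 6 h at 37 C/5% CO2, then pin-dosed with compounds in DMSO for 18 h at 37 C; luciferase read by One-Glo luminescence after 30 min at room temperature.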

[10] = molecular target: Thyrotropin receptor (Homo sapiens) (UniProt P16473); test: qHTS assay to identify small molecule agonists of the thyroid stimulating hormone receptor (TSHR) signaling pathway (AID 1224843; calls by dose curve; further: nearly all actives have a fitted effect of over 45% in size)
Procedure, shortened: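 TSHR-expressing HEK293 cells (800 per well) were exposed to compounds for 30 min at room temperature. cAMP was then detected by HTRF competition with cAMP-d2 and anti-cAMP cryptate, read after 1 h at room temperature. Fifteen concentrations, triplicate.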

Sequence of Nuclear receptor subfamily 1 group I member 3 (Homo sapiens) (Q14994 whole entry, looked up): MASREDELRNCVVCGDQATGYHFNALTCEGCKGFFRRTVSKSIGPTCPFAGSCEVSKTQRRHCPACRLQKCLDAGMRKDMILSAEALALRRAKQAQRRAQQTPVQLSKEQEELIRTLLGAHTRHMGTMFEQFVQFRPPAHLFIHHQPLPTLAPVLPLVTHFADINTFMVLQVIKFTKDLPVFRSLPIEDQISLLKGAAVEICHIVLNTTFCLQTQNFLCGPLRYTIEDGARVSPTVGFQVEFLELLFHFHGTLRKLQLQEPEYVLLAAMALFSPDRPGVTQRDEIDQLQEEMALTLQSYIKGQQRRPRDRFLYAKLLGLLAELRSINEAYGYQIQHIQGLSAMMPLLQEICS
Sequence of Luciferin 4-monooxygenase (Photinus pyralis) (P08659 whole entry, looked up): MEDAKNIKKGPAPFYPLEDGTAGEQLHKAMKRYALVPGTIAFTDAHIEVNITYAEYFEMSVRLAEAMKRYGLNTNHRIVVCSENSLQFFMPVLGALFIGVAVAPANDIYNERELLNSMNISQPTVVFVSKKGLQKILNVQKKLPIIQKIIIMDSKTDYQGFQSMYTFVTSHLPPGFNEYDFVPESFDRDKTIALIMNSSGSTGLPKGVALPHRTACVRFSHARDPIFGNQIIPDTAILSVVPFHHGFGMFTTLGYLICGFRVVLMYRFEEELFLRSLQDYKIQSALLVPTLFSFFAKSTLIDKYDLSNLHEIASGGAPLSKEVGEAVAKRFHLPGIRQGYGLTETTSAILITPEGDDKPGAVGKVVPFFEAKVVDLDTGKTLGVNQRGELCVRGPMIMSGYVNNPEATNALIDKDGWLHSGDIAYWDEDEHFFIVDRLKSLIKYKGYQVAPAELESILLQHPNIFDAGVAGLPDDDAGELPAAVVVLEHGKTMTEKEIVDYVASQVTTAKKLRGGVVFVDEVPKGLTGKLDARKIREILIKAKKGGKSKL
Sequence of Thyrotropin receptor (Homo sapiens) (P16473 whole entry, looked up): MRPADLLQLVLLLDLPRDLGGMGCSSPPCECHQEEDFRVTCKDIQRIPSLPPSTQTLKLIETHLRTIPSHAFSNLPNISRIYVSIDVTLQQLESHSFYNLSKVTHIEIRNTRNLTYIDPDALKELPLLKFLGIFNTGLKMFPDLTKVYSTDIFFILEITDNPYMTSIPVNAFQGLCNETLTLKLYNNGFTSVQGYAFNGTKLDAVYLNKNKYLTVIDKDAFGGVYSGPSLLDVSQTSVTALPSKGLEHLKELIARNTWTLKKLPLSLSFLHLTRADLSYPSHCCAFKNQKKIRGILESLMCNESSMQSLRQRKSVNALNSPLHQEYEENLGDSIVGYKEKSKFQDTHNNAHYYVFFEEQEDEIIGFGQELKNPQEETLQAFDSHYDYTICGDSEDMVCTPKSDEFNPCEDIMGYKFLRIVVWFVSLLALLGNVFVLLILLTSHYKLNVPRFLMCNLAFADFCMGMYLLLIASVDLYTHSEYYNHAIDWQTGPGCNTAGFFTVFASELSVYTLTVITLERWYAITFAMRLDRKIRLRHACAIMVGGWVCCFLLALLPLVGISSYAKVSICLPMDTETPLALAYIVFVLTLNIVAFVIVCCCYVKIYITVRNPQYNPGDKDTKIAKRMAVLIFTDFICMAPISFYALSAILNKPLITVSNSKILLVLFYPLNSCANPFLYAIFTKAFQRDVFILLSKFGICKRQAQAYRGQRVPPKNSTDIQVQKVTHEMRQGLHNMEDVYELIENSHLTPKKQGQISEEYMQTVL

Row | SMILES | Potency [1] | Potency [2] | Potency [3] | Potency [4] | Potency [5] | Potency [6] | Potency [7] | Potency [8] | Potency [9] | Potency [10]
1 | COc1cccc(N(C)C(=S)Oc2ccc3c(c2)CCCC3)n1 | inactive | inactive | inactive | inactive | inactive | inactive | inactive | – | – | –
2 | CN(C)CCN(Cc1ccsc1)c1ccccn1 | inactive | inactive | inactive | inactive | inactive | inactive | inactive | – | – | –
3 | CC(C)Nc1ccc(NC(C)C)c2c1C(=O)c1ccccc1C2=O | 20.1 µM (active) | 33 µM (active) | inactive | inactive | inactive | inactive | – | – | – | –
4 | O=C(OCCCCCCOC(=O)c1ccccc1)c1ccccc1 | inactive | inactive | inactive | inactive | inactive | inactive | inactive | inactive | inactive | –
5 | CC1=CC[C@H](C(C)C)C=C1 | inactive | inactive | inactive | inactive | inactive | inactive | inactive | – | – | –
6 | O=C(O)c1nc(Cl)c(Cl)c(Cl)c1Cl | inactive | inactive | inactive | inactive | inactive | 17.2 µM (active) | inactive | inactive | inactive | –
7 | C[Si](C)(CCCN)O[Si](C)(C)CCCN | inactive | inactive | inactive | inactive | inactive | inactive | inactive | inactive | inactive | inactive
8 | COc1ccc(C)cc1[N+](=O)[O-] | inactive | inactive | inactive | inactive | inactive | inactive | inactive | inactive | inactive | inactive
9 | C=CCOc1ccccc1OCC(O)CNC(C)C (stereo not given) | inactive | inactive | inactive | inactive | inactive | inactive | inactive | inactive | inactive | –
10 | CCN(CC)CCOC(=O)C(c1ccccc1)C1CCCCC1 (stereo not given) | 29.8 µM (active) | inactive | inactive | inactive | inactive | inactive | – | – | – | –
11 | NCCCN1CCOCC1 | inactive | inactive | inactive | inactive | inactive | inactive | inactive | inactive | inactive | inactive
12 | CCCCCCCCCCCCN1CCCCCC1=O | inactive | inactive | inactive | inactive | inactive | 61.1 µM (active) | inactive | inactive | inactive | –
13 | C#CCN(C)CCCOc1ccc(Cl)cc1Cl | inactive | 15.5 µM (active) | inactive | inactive | inactive | 26.6 µM (active) | – | – | – | –
14 | COc1cc2nc(Cl)nc(N)c2cc1OC | inactive | inactive | inactive | inactive | inactive | inactive | – | – | – | –
15 | CCCCCCCCCCO[C@@H]1O[C@H](CO)[C@@H](O)[C@H](O)[C@H]1O | inactive | inactive | inactive | inactive | inactive | inactive | inactive | – | – | –
16 | O=C1CCCCCCCCCCCC(=O)OCCO1 | inactive | inactive | inactive | inactive | inactive | inactive | inactive | inactive | inactive | –
17 | C=CC1CC2C=CC1C2 (stereo not given) | inactive | inactive | inactive | inactive | inactive | inactive | inactive | – | – | –
18 | CCCn1cnc2c1c(=O)n(CCCCC(C)=O)c(=O)n2C | inactive | inactive | inactive | inactive | inactive | inactive | inactive | inactive | inactive | inactive
19 | CCOC(=O)C(=O)CCc1ccccc1 | inactive | inactive | inactive | inactive | inactive | inactive | inactive | – | – | –
20 | CCC(CC)Nc1ccc(C)c(C)c1 | inactive | inactive | inactive | inactive | inactive | inactive | – | – | – | –
21 | CC(C)(CO)[N+](=O)[O-] | inactive | inactive | inactive | inactive | inactive | inactive | – | – | – | –
22 | OCCNCc1ccccc1 | inactive | inactive | inactive | inactive | inactive | inactive | inactive | – | – | –
23 | CN(Cc1ccc(C(C)(C)C)cc1)Cc1cccc2ccccc12 | inactive | inactive | inactive | inactive | inactive | inactive | inactive | – | – | –
24 | CN1Cc2cc(C(=O)N3CCC(C4CCNCC4)CC3)ccc2NC(CC(=O)O)C1=O (stereo not given) | inactive | inactive | inactive | inactive | inactive | inactive | inactive | inactive | inactive | inactive
25 | COCC(C)OC(C)=O (stereo not given) | inactive | inactive | inactive | inactive | inactive | inactive | inactive | – | – | –
26 | CCn1cc(C(=O)O)c(=O)c2cnc(N3CCNCC3)nc21 | inactive | inactive | inactive | inactive | inactive | inactive | inactive | inactive | inactive | –
27 | CC(=O)c1cccc([N+](=O)[O-])c1 | inactive | inactive | inactive | inactive | inactive | inactive | inactive | – | – | –
